Consider ten compounds from PubChem BioAssay (Tox21).

Unmarked numbers belong to inactive results. Records with an inconclusive call do not appear. Activity calls are given as the source filed them. Calls come from the whole dose curve; as a rule, active = well fitted curve in the direction sought with a large enough effect in the repeat runs; inconclusive = weak or mixed curves; inactive = no such curve, though single readings can be large; an effect the other way counts as inactive or inconclusive.

The nature of assay [1]: Human pregnane X receptor (PXR) small molecule agonists, qHTS cell viability counter screen (AID 1346977). Note: nearly all actives have a fitted effect of over 50% in size. Put shortly:
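PXR-Luc HepG2 cells (2,000/well, 5% charcoal-stripped FBS) preincubated 5 hr, then exposed to compounds 24 hr at 37 C. Viability read in the same wells by CellTiter-Fluor fluorescence, reagent added at 23 hr, 1 hr incubation.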

The nature of assay [2]: Caspase-3/7 induction in HepG2 cells by small molecules, qHTS assay (AID 1346978). Note: nearly all actives have a fitted effect of over 15% in size. Put shortly: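 Wild-type HepG2 cells, 2,000/well, settled 5 hr at 37 C and 5% CO2, then compound-treated for 17 hr; caspase-3/7 activity read by luminescent Caspase-Glo 3/7 after 30 min at room temperature.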
Assay [3] in a line: Caspase-3/7 induction in CHO-K1 cells by small molecules, qHTS assay (AID 1346980). Note: nearly all actives have a fitted effect of over 15% in size. In short, it runs like this: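 Wild-type CHO-K1 cells exposed to compounds for 17hr at 37 C, 5% CO2. Caspase-3/7 activity then measured by Caspase-Glo 3/7 luminescence after 30min at room temperature.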
(In qHTS, concentration-response curves come from the screen itself.)

The nature of assay [4]: Caspase-3/7 induction in HepG2 cells by small molecules, qHTS cell viability counter screen (AID 1346981). Note: series mostly up to about 92 µM; nearly all actives have a fitted effect of over 30% in size. In short, it runs like this:
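Fluorescence read-out of live-cell protease activity (CellTiter-Fluor) after 1 hr with reagent. This was measured in the same wells as the caspase-3/7 luminescence, on HepG2 cells exposed to DMSO-dissolved compounds for 16 hr at 37 C.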

Assay [5] deals with Nuclear receptor subfamily 1 group I member 2 (Homo sapiens) (UniProt O75469). As to the kind of experiment: Human pregnane X receptor (PXR) small molecule agonists, qHTS assay (AID 1346982). Note: nearly all actives have a fitted effect of over 35% in size. Note: potency is the fitted concentration of half-maximal effect. In short, it runs like this:
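HepG2 PXR-Luc reporter line, 5% charcoal-stripped FBS; 5 hr pre-incubation, compound (DMSO) 24 hr at 37 C/5% CO2; ONE-Glo 30 min RT; luminescence read-out.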

Assay [6] has as its target Nuclear receptor subfamily 1 group I member 2 (Rattus norvegicus) (UniProt Q9R1A7). As to the kind of experiment: Rat pregnane X receptor (rPXR) activation by small molecules, qHTS assay (AID 1346983). Note: nearly all actives have a fitted effect of over 20% in size. The following applies: rPXR luciferase reporter cells, One-Glo luminescence, 24 h; max activation: active compounds read high. Put shortly: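 Cell-based rPXR activation assay: rPXR cells, 2,000 per well, rested 5hr at 37 C, then exposed to compounds in DMSO for 24 hr at 37 C. Luciferase activity read by One-Glo luminescence after 30 min at room temperature.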

For assay [7], the target named is Nuclear receptor subfamily 1 group I member 2 (Homo sapiens) (UniProt O75469). As to the kind of experiment: CYP3A4 induction through human pregnane X receptor (PXR) by small molecules, qHTS assay (AID 1346984). Note: nearly all actives have a fitted effect of over 40% in size. In short, it runs like this:
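HepG2-derived DPX-2 line carrying PXR plus a CYP3A4-promoter luciferase reporter; cells plated 5 hr, compound-exposed 24 hr at 37C. CYP3A4 activity probed with 3uM (final) Luciferin-IPA for 3hr, then luciferase read after One-Glo.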

For assay [8] the target is unchanged. In words: Human pregnane X receptor (PXR) activation by small molecules, qHTS assay (AID 1346985). Note: nearly all actives have a fitted effect of over 40% in size. Put shortly: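 DPX-2 cells (HepG2 co-transfected with a PXR response element and a CYP3A4-promoter luciferase construct) were seeded at 2,000 per well, rested 5 hr at 37C, then exposed to DMSO-dissolved compounds for 24 hr. Activation was read as luciferase luminescence.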

Assay [9] has as its target Cytochrome P450 2D6 (Homo sapiens) (UniProt P10635). As to the kind of experiment: Cytochrome P450 Family 2 Subfamily D Member 6 (CYP2D6) small molecule antagonists: luciferase reporter qHTS assay (AID 1671196). Note: nearly all actives have a fitted effect of over 50% in size. Note: potency is the fitted concentration of half-maximal effect. Put shortly:
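Luminogenic proluciferin substrate, CYP2D6 enzyme; 10 min RT preincubation with compound, NADPH regeneration system added, 1 h RT. Stop/detection reagent, 20 min RT, luminescence read (RLU). Signal proportional to CYP activity.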

The target in assay [10] is Cytochrome P450 2C19 (Homo sapiens) (UniProt P33261). As to the kind of experiment: Cytochrome P450 Family 2 Subfamily C Member 19 (CYP2C19) small molecule antagonists: luciferase reporter qHTS assay (AID 1671197). Note: nearly all actives have a fitted effect of over 65% in size. Note: potency is the fitted concentration of half-maximal effect. In short, it runs like this:
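Light output is proportional to CYP2C19 activity: proluciferin substrate is converted to luciferin, then detected by a luciferin detection reagent that also stops the 1 h, 37C NADPH-driven reaction. Ketoconazole serves as positive control.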

Assay [11] deals with Cytochrome P450 1A2 (Homo sapiens) (UniProt P05177). In words: Cytochrome P450 Family 1 Subfamily A Member 2 (CYP1A2) small molecule antagonists: luciferase reporter qHTS assay (AID 1671199). Note: nearly all actives have a fitted effect of over 50% in size. Note: potency is the fitted concentration of half-maximal effect. In short, it runs like this: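 Luminescence readout (relative luminescence units) after luciferin detection reagent, 20 min RT. Preceded by 1 h room-temperature CYP1A2 reaction with NADPH regeneration solution following 10 min compound preincubation with enzyme and proluciferin substrate. Furafylline positive control.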
A general note: A reporter such as luciferase makes a cellular process visible.

For assay [12], the target named is Cytochrome P450 3A4 (Homo sapiens) (UniProt P08684). As to the kind of experiment: Cytochrome P450 Family 3 Subfamily A Member 4 (CYP3A4) small molecule antagonists: luciferase reporter qHTS assay (AID 1671201). Note: nearly all actives have a fitted effect of over 50% in size. Note: potency is the fitted concentration of half-maximal effect. Put shortly: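 P450-Glo CYP3A4 luminescent assay: compounds preincubated 10 min at room temperature with enzyme and proluciferin substrate, NADPH regeneration added, 1 h room-temperature reaction, stopped with luciferin detection reagent; luminescence read after 20 min. Ketoconazole positive control.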

Assay [13] addresses Cytochrome P450 2C9 (Homo sapiens) (UniProt P11712). In words: Cytochrome P450 Family 2 Subfamily C Member 9 (CYP2C9) small molecule antagonists: luciferase reporter qHTS assay (AID 1671198). Note: nearly all actives have a fitted effect of over 50% in size. Note: potency is the fitted concentration of half-maximal effect. Put shortly:
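P450-Glo proluciferin substrate with CYP2C9 enzyme; 10 min RT preincubation, then NADPH regeneration 1 h at 37C; luciferin detection reagent 20 min RT, luminescence in relative luminescence units.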

Assay [14] has as its target Voltage-gated inwardly rectifying potassium channel KCNH2 (Homo sapiens) (UniProt Q12809). As to the kind of experiment: Human Ether-a-go-go-Related Gene (hERG) channel small molecule antagonists: fluorescence cell-based qHTS assay (AID 1671200). Note: nearly all actives have a fitted effect of over 50% in size. Note: potency is the fitted concentration of half-maximal effect. In short, it runs like this: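 hERG-U2OS cells plated overnight at 37 C, loaded with FluxOR II dye 1 h at RT in dark; after 10 min, thallium stimulus added. Fluorescence (480/540 nm) read kinetically for 2 min at 1 s intervals.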
Background: The hERG channel carries a current that helps repolarise heart muscle cells.

Assay [15] is described as follows: Caspase-3/7 induction in CHO-K1 cells by small molecules, qHTS cell viability counter screen (AID 1346979). Note: nearly all actives have a fitted effect of over 35% in size. In short, it runs like this:
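Wild-type CHO-K1 cells (1,500/well) treated with compound after 5 h plating; after 16 h at 37C, viability read as CellTiter-Fluor fluorescence following 1 h reagent incubation, in the same wells as the caspase read.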
% is set by controls: 0 for no effect and ±100 for the full control effect.

Voltage-gated inwardly rectifying potassium channel KCNH2 (Homo sapiens), sequence (Q12809 whole entry, looked up): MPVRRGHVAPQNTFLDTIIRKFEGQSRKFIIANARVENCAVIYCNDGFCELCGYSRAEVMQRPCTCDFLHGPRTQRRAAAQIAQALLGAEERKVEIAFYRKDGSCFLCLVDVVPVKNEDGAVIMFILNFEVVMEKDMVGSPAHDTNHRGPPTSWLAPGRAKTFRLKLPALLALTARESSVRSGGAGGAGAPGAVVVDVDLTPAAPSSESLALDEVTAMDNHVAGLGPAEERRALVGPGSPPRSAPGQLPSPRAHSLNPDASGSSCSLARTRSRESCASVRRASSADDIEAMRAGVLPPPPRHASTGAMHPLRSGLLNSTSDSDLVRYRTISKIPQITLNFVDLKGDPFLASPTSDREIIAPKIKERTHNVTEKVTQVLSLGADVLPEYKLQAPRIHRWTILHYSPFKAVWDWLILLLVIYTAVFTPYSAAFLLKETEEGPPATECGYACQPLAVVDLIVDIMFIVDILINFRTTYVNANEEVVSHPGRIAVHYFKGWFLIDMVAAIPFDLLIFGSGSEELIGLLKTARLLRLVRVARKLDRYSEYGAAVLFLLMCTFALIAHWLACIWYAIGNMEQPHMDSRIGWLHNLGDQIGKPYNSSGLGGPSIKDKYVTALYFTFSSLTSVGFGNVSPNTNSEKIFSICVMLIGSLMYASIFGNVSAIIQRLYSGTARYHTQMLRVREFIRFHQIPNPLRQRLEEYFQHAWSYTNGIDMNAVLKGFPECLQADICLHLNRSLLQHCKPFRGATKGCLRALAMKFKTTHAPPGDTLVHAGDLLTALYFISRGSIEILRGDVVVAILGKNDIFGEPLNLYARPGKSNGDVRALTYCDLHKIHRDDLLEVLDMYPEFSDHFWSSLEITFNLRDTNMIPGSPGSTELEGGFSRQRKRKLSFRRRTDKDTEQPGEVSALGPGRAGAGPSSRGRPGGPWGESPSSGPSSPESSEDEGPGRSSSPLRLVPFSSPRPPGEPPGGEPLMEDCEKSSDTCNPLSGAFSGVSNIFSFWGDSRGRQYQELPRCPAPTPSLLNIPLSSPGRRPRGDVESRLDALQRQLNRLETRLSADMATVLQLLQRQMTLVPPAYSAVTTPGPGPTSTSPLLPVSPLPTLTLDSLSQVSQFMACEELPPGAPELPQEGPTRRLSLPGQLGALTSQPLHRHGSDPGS
Cytochrome P450 2C9 (Homo sapiens), sequence (P11712 whole entry, looked up): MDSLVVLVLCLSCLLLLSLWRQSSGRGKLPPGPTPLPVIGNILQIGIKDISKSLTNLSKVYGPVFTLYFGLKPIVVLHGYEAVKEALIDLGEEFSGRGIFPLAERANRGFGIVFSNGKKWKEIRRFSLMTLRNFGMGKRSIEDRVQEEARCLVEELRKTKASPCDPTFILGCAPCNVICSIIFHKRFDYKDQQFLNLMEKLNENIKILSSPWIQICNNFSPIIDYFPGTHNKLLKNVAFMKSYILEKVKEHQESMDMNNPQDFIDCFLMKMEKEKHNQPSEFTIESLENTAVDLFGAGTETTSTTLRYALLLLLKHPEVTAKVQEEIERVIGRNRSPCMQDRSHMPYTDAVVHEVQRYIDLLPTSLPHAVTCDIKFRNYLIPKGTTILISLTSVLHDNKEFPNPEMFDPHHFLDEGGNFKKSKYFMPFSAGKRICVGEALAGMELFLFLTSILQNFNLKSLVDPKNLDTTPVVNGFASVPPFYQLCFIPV
Cytochrome P450 2D6 (Homo sapiens), sequence (P10635 whole entry, looked up): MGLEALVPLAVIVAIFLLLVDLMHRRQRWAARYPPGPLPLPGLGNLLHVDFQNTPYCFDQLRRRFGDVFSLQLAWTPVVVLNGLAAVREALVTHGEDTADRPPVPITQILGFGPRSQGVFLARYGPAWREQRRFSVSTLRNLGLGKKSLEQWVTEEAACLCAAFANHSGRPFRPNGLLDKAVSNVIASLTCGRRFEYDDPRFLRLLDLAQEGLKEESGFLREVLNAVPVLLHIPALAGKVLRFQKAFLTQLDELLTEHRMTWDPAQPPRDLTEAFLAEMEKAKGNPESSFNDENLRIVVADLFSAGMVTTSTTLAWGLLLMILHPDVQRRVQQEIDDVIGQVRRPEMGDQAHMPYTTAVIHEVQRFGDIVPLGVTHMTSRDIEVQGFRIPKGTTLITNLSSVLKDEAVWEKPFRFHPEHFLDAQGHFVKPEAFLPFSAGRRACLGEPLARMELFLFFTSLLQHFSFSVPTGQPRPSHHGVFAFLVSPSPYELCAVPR
Nuclear receptor subfamily 1 group I member 2 (Homo sapiens), sequence (O75469 whole entry, looked up): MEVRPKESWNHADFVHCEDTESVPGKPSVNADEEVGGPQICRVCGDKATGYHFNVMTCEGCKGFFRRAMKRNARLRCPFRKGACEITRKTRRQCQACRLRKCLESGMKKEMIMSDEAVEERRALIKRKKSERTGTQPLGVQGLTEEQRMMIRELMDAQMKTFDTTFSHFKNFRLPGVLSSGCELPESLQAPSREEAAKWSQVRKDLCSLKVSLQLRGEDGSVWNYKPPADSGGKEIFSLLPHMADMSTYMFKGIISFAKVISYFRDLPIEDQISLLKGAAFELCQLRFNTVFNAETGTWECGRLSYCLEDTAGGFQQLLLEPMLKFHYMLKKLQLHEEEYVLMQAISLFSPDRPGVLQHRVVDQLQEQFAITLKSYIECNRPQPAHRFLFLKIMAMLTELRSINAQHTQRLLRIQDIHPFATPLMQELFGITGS
Cytochrome P450 3A4 (Homo sapiens), sequence (P08684 whole entry, looked up): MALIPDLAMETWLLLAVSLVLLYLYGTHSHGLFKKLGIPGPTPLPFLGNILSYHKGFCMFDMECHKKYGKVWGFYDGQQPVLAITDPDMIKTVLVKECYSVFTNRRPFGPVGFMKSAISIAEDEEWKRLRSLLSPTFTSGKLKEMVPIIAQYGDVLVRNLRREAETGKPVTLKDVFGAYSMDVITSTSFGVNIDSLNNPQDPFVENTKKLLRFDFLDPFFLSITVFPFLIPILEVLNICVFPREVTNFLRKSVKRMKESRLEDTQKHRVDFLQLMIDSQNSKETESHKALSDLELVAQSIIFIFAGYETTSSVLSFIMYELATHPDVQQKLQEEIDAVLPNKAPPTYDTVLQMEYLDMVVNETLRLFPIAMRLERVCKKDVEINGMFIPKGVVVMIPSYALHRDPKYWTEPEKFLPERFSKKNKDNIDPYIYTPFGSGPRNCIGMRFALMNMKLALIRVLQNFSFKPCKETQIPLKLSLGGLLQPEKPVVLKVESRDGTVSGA
Cytochrome P450 2C19 (Homo sapiens), sequence (P33261 whole entry, looked up): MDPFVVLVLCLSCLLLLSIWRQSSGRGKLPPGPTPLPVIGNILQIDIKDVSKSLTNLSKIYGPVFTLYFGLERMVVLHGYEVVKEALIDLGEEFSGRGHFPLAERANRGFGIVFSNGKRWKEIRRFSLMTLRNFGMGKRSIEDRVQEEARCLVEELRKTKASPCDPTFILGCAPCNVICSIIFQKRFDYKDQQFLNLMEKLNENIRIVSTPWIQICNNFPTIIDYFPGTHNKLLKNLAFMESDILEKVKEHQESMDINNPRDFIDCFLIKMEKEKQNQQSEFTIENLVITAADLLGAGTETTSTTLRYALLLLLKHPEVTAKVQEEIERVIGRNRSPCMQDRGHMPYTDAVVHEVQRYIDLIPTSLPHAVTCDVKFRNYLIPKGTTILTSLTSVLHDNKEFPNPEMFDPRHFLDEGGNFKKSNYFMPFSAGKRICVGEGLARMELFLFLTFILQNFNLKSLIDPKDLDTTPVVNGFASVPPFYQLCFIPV
Cytochrome P450 1A2 (Homo sapiens), sequence (P05177 whole entry, looked up): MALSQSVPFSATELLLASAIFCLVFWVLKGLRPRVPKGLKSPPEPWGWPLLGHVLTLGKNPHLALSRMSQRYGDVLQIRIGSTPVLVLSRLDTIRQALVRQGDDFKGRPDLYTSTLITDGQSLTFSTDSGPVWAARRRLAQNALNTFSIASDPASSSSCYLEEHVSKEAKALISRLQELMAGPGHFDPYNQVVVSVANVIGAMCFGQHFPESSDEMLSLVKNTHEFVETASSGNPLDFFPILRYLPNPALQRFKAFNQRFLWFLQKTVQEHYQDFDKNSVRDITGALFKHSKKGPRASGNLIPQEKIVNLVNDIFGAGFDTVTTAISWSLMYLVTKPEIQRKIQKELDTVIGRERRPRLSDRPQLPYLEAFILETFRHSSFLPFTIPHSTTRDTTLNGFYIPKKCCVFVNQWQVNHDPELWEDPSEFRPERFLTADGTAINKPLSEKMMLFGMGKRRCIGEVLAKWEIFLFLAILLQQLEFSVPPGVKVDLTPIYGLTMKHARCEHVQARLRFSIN
Nuclear receptor subfamily 1 group I member 2 (Rattus norvegicus), sequence (Q9R1A7 whole entry, looked up): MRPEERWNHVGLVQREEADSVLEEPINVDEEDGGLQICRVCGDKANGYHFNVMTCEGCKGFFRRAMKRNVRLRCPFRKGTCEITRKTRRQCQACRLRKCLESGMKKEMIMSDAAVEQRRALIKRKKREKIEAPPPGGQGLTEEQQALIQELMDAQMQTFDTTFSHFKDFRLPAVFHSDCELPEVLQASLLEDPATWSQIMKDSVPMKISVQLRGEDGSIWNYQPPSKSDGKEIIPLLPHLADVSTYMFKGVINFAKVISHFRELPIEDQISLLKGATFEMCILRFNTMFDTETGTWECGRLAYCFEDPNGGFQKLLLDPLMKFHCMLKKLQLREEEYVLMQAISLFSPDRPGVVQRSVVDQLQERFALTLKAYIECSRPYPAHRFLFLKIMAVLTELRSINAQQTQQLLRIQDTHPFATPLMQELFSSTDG

Regarding `C=Cc1ccc(S(=O)(=O)O)cc1`, the Potency entry in assay [1], in assay [2], in assay [3], in [4], in [7] and in assay [8] was “inactive” throughout. Also, the Potency result in assay [9], in [10] and in assay [12] was “inactive” each time. Also, the values for the Potency in assay [5] and in assay [11] were 38.6 µM (active) and 71 µM (active), respectively. The max activation in [6] was -2.52%.
As to `O=C1Cc2ccccc2N1c1c(Cl)cccc1Cl`, the Potency result in [1], in [2], in [3] and in [11] was “inactive” throughout. Further, the Potency in [5] is 9.69 µM (active); in assay [10], 11.2 µM (active); in [13], 35.6 µM (active); in assay [14] it was 19.5 µM (active); in assay [12], 17.8 µM (active).
For `CCC(C)COC(=O)CC(C)C` (stereo not drawn), the Potency entry in [1], in assay [2], in [15], in assay [4], in assay [5] and in [10] was “inactive” each time. Moreover, the Potency result in assay [14] and in [12] was “inactive” each time. The Potency in [13] was 71 µM (active).
Turning to `CS(=O)(=O)c1ccc(-c2cn3ccccc3n2)cc1`, the Potency entry in assay [1], in assay [2], in assay [15], in assay [4], in assay [14] and in assay [12] was “inactive” each time. Moreover, the Potency in assay [5] is 2.66 µM (active); in assay [9], 27.5 µM (active); in [10], 24.5 µM (active); in assay [11], 0.456 µM (active).
In the case of `Oc1c(I)cc(I)c2cccnc12`, the Potency entry in assay [1], in assay [2], in assay [3], in assay [4], in [9] and in assay [10] was “inactive” throughout. Further, the Potency entry in assay [13], in assay [11], in assay [14] and in assay [12] was “inactive” throughout.
Turning to `CCCCCCC(C)(C)C(=O)O`, the Potency entry in assay [1], in assay [2], in assay [15], in [4], in assay [9] and in assay [12] was “inactive” throughout. Besides, the Potency in [5] is 48.6 µM (active); in assay [10], 71 µM (active); in assay [13], 31.7 µM (active).
For `O=C(O)CCc1nc(-c2ccccc2)c(-c2ccccc2)o1`, the Potency entry in [1], in assay [2], in [15], in [7], in assay [8] and in assay [9] was “inactive” in each case. Besides, the Potency result in assay [10], in [11], in [14] and in [12] was “inactive” throughout. Also, in assay [6], the max activation was -4.22%.
For `CC(CCC(=O)O)C(=O)O` (stereo not drawn), the Potency result in assay [1], in assay [2], in assay [15], in assay [5], in assay [13] and in assay [12] was “inactive” throughout. In addition, in assay [9], the Potency is 63.4 µM (active).
Regarding `CCOC(C)=O`, the Potency result in assay [1], in assay [2], in [15], in [5], in assay [7] and in assay [8] was “inactive” each time. For the same compound, the Potency result in assay [9], in assay [13], in assay [11], in [14] and in [12] was “inactive” each time. The max activation in assay [6] was -1.67%.
With `OC1(c2ccccc2)CCNCC1`, the Potency result in [1], in assay [2], in assay [15], in assay [4], in [5] and in assay [13] was “inactive” each time. The Potency result in assay [11], in [14] and in assay [12] was “inactive” throughout.
